Screens (PubChem)
GRIN3A LBD mod: modulates the human NR3A ligand-binding domain; 340,000 compounds, 2.5% hits; Tm shift relative to glycine control, % at 25 µM; NR3A LBD differential scanning fluorimetry, Tm shift; 0% = protein alone, 100% = glycine-bound protein;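 active = melting temperature shift of at least 10% of the positive control shift, at one fixed dose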
FAS TE block: FAS thioesterase (human) inhibition; 360,000 compounds, 0.67% hits; recombinant FAS-TE, OMFH fluorogenic substrate, fluorescence endpoint; inhibition, % at 15 µM; P49327; AID 602261;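 active = compounds whose normalised, plate-corrected inhibition of enzyme fluorescence in the single-dose primary screen is 50% or more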;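 also: 0% = DMSO with enzyme and 100% = substrate without enzyme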
sPLA2-III inh: Blocks human group III sPLA2 activity | Q9NZ20 | QFRET BODIPY PC-A2 liposome hydrolysis, fluorescence | inhibition, % at 12.2 µM | 370,000 compounds, 0.56% hits | AID 743126;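 active = inhibition above mean plus 3 SD of compounds lying within the high and low control bounds, cut at about 19% in these data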;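 also: 0% = median of test compound wells and 100% = no enzyme DMSO wells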
ADAM17 inh: ADAM17 inhibition, QFRET primary screen; P78536; recombinant ADAM17, EDANS/DABCYL FRET peptide cleavage; inhibition, % at 6.95 µM; 370,000 compounds, 0.83% hits; AID 720648;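 active = inhibition above the mean of compounds lying between control limits plus 3 SD, set per campaign, cut at about 8.5% in these data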;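 also: 0% = DMSO-only wells as the low control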
ADAM10 inh: ADAM10 inhibition, QFRET primary screen | O14672 | recombinant ADAM10, EDANS/DABCYL FRET peptide cleavage, 3 h | inhibition, % at 7 µM | 370,000 compounds, 0.62% hits | AID 720582;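 active = inhibition above a per-campaign cutoff equal to the mean of compounds falling between control-based bounds plus 3 SD, cut at about 20% in these data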;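 also: 0% = DMSO wells while the 100% control is not disclosed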
The depositor's hits bear a star; · = no result shown. The list is not random: actives were taken first. Their share in the collection is about 4.3%.

SMILES | GRIN3A LBD mod | FAS TE block | sPLA2-III inh | ADAM17 inh | ADAM10 inh
O=C(OCc1cn(Cc2ccccc2)nn1)N1CCCC1 | · | · | -1.4 | 2.0 | 4.7
Oc1ccc(N=Nc2c(O)ccc3ccccc23)cc1 | 5.6 | 31.2 | -41.4 | 5.9 | 14.8
Cc1cc(C)n(-c2ccc(C(=O)OCC(=O)NCc3ccco3)cc2)n1 | 21.5* | -7.8 | 0.1 | 1.0 | 2.8
CC1(C)COC(c2ccc3c(c2)OCO3)OC1 | 11.2* | -2.6 | 8.9 | -2.9 | -13.1
CSc1nc(-c2ccccc2)c(C#N)c(=O)[nH]1 | 0.1 | -4.8 | 1.8 | -5.0 | -0.1
Oc1ccc(C[C@H]2CN([C@@H](Cc3ccccc3)CN3CCCC3CN3C(=S)NC[C@@H]3Cc3ccccc3)C(=S)N2CC2CCCCC2)cc1 (some centres not stated) | · | -101.6 | -7.9 | -0.3 | 3.5
CCOc1ccc2nc(SCC(=O)Nc3ccc4c(c3)OCO4)sc2c1 | 19.1* | 20.9 | 8.0 | 2.6 | 3.0
C/C(=N\NC(=O)c1ccccc1O)C1C(=O)c2ccccc2C1=O | 11.8* | 15.5 | -10.4 | 3.2 | 0.0
CCOc1ccc(NS(=O)(=O)c2cc(OC)ccc2OC)cc1 | -12.6 | -1.8 | -9.7 | 0.0 | 6.7
CCOC(=O)c1cc(=O)[nH]c2ccccc12 | -0.6 | -4.0 | 0.3 | -33.6 | -77.8
CN(Cc1ccccc1)C(=O)OCc1cn(Cc2ccccc2F)nn1 | · | · | -0.6 | 0.8 | -1.3
OC(CNCCC1C=Nc2ccccc21)Cn1c2ccc(Cl)cc2c2cc(Cl)ccc21 (configuration not stated) | 27.5* | -36.1 | 3.4 | 3.8 | -4.5
CN(C)S(=O)(=O)c1ccc(NC(=O)/C=C/c2ccccc2Cl)cc1 | 26.6* | 21.2 | -22.3 | 7.3 | 13.0
Cc1csc(N(C(=O)c2ccc(S(=O)(=O)N(C)C)cc2)c2ccccc2)n1 | -1.3 | -3.8 | 0.9 | -2.6 | 2.6
CCn1cc(C(=O)NCCC(C)C)c(=O)c2cc(F)c(N3CCN(C(=O)c4ccco4)CC3)cc21 | 0.7 | -136.0 | 0.5 | -29.4 | -91.8
CCc1ccc(-c2cc(C(=O)NN3CCOCC3)c3ccccc3n2)cc1 | 11.0* | -7.6 | 3.0 | -15.2 | -33.6
O=C(Nc1nccs1)C1CCN(S(=O)(=O)c2ccc3c(c2)OCCCO3)CC1 | 13.7* | 3.7 | -2.2 | -3.6 | -7.2
Cc1ccccc1CNC(=O)c1ccc(Cl)c([N+](=O)[O-])c1 | -18.8 | 33.5 | 11.2 | 0.4 | -0.5
O=C(N/N=C/c1c[nH]c2ccc(Br)cc12)c1ccncc1 | 25.9* | -2.0 | -1.9 | -0.1 | 2.7
Cc1ccc(C(=O)NCCN2C(=O)C3C4C=CC(C4)C3C2=O)cc1 (configuration not stated) | · | · | -0.6 | -0.6 | 1.5
CCOC(=O)CC[C@@H]1CC[C@]2(CCCN(C(=O)c3ccco3)C2)O1 | · | · | 1.7 | 2.7 | 3.2
O=C(Nc1nccs1)C1CCN(S(=O)(=O)c2ccccc2)CC1 | -0.1 | -1.6 | 2.2 | -1.0 | -8.2
O=C(N/N=C/c1ccc(C(F)(F)F)cc1)c1ccc(O)cc1 | 11.6* | -1.6 | 0.8 | 1.3 | -4.8
Oc1ccc(C[C@H]2CNC(=S)N2CC2CCCN2C[C@H](Cc2ccccc2)N2C[C@H](Cc3ccc(O)cc3)N(CC3CCCCCC3)C2=S)cc1 (some centres not stated) | 33.2* | -74.0 | -1.1 | 1.8 | 3.6
Cc1cccc(C(=O)Nc2ccc(C(=O)/C=C/c3cccnc3)cc2)c1 | 24.2* | 10.9 | -5.1 | 3.0 | 8.2
SMILES | GRIN3A LBD mod | FAS TE block | sPLA2-III inh | ADAM17 inh | ADAM10 inh
CC(C)C[C@@H]1COc2cccc(F)c2S(=O)(=O)N1C | · | · | 6.5 | 2.0 | 2.7
Cc1ccc(S(=O)(=O)N2CCCC(C(=O)NCc3ccco3)C2)cc1 (configuration not stated) | · | · | -0.7 | 1.9 | 3.8
O=C(N/N=C/c1c[nH]c2ccccc12)c1cccc([N+](=O)[O-])c1 | 24.7* | 18.0 | 3.8 | 0.6 | 0.2
Cc1ccc(NC(=O)c2cc3cc(OC(F)(F)F)ccc3[nH]2)cc1 | 0.9 | · | 7.5 | -21.1 | -35.8
COc1nc(OC)nc(N2CCC(C(=O)N(C)Cc3ccco3)CC2)n1 | · | · | 10.4 | -0.3 | -4.3
COc1ccc(NC(=O)CCNS(=O)(=O)c2cc(Br)cnc2N)cc1OC | 2.9 | -4.5 | -5.2 | -1.2 | -7.5
COc1cccc(NC(=O)COC(=O)CCCc2c[nH]c3ccccc23)c1 | 3.8 | 18.6 | -94.3 | 5.2 | 13.4
COC(=O)[C@]12C[C@H](CC(=O)NCc3cccs3)C(=O)N(CCc3ccc(OC)c(OC)c3)C1=C[C@H](COCc1ccccc1)O[C@@H]2C | · | · | -9.5 | 2.4 | 6.5
N#Cc1cccc(NC(=O)O[C@@H]2CC[C@@]34CCCN3C(=O)CCC[C@H]4C2)c1 | · | · | 0.7 | -1.1 | 0.5
CCC1(C(=O)O)NC(c2cc(OC)ccc2O)C2C(=O)N(Cc3ccccc3)C(=O)C21 (configuration not stated) | 0.1 | -5.3 | -4.3 | 1.0 | 21.9*
COC(=O)C1CN(Cc2ccc(F)cc2)CCS(=O)(=O)N1Cc1cn(CCOC(C)=O)nn1 (configuration not stated) | · | · | 7.1 | 1.3 | 2.2
Cc1ccc(NC(=O)C2SC(=Nc3ccccc3)C(C(=O)Nc3ccc(Cl)cc3)=C2N)cc1 (configuration not stated) | 16.7* | 7.1 | · | · | ·
O=C(NCCN1CCC(Cc2ccccc2)CC1)C1CCCN(S(=O)(=O)c2ccccc2)C1 (configuration not stated) | · | · | -9.6 | 0.6 | 1.1
CCCCOc1cccc(-c2cc(C(=O)NNC(=S)NCC)c3ccccc3n2)c1 | 11.3* | 74.0* | -13.0 | -15.1 | -39.1
Cc1ccc(S(=O)(=O)N(C)c2ccc(OCC(=O)Nc3nc4c(ccc5ccccc54)s3)cc2)cc1 | -3.6 | 38.6 | -12.8 | 2.6 | 0.6
CC(=O)C1=C(C)N(Cc2ccc(Cl)cc2)C(=S)NC1c1ccc(Cl)cc1 (configuration not stated) | · | · | 11.5 | 5.7 | 1.3
Cc1cc(C)cc(NS(=O)(=O)c2ccc(NC(=S)NC(=O)c3cccs3)cc2)c1 | 23.6* | 27.7 | -36.2 | 5.6 | 7.9
O=C(N/N=C/c1ccc(OC(F)F)cc1)c1ccc(Br)cc1 | 4.6 | -2.6 | 11.1 | -6.0 | -1.7
CCOc1ccc(-c2ccc(/C=C3/C(=N)N4C=CSC4=NC3=O)o2)c([N+](=O)[O-])c1 | 14.4* | -7.7 | -1.9 | -3.9 | -19.0
O=C(c1ccc(Cl)cc1)N1CCN(c2ccc(F)cc2)CC1 | 0.5 | 2.8 | 0.8 | 4.5 | 13.6
COc1cccc(-c2cc(C(=O)Nc3ccc(N(C)C(C)=O)cc3)c3cc(Br)ccc3n2)c1 | 0.3 | 44.4 | 11.6 | 7.7 | 20.2*
Cc1ccc(S(=O)(=O)N2OC(c3ccccc3)C[C@H]2CC=C(c2ccccc2)c2ccccc2)cc1 (some centres not stated) | · | · | -8.5 | -1.2 | 0.6
Cc1ccc(C(CC(=O)N2CCCCC2)c2ccccc2)c(O)c1C (configuration not stated) | 13.4* | 3.6 | -3.5 | 0.6 | 2.8
O=C(Nc1ccccc1)c1ccc(-c2ccccc2)s1 | 14.5* | 3.0 | 0.3 | 0.6 | -7.3
COc1ccc(CC(=O)Nc2nc(-c3cc(OC)ccc3OC)cs2)cc1 | -3.3 | 25.1 | -22.0 | 5.5 | 14.1
CCOC(=O)c1ccc(N/C=C/C(=O)c2ccco2)cc1 | -2.1 | -6.2 | -9.4 | -3.6 | -16.3
COc1cccc(CNC(=O)c2ccccc2NC(=O)C2=C(C)OCCS2)c1OC | 112.0* | 1.0 | -3.7 | -1.1 | 2.5
